In PubChem BioAssay (NCATS):
Unmarked numbers belong to inactive results. Calls follow the shape of the dose curve; as a rule, active = well fitted curve in the direction sought with a large enough effect; inconclusive = small, poorly fitted or top-dose-only effect, or effect the other way, or another doubt; inactive = no such curve, though single readings can be large or run the other way.

Test: qHTS for inhibitors of adenylyl cyclases using a fission yeast platform: a pilot screen against the NCATS LOPAC library (AID 1347410)
Conditions: S. pombe CHP2027, fbp1-GFP fluorescence, 18 h, yeast expressing mammalian AC9 and human GNAS; series mostly up to 57.5 µM; activity, positive = inhibition (GFP gain): at the top concentration
Source text: PI: Charles S. Hoffman Ph.D
Boston College, 140 Commonwealth Ave., Chestnut Hill, MA
Assay Development and Screening Technology Laboratory (ADST)
National Center for Advancing Translational Sciences (NCATS), Rockville, MD
National Institute of Health (NIH), Bethesda, Maryland
The fission yeast Schizosaccharomyces pombe uses a cAMP signaling pathway to link glucose-sensing to Protein Kinase A activity in order to regulate cell growth, sexual development, gluconeogenesis, and exit from stationary phase. Here, we describe the successful functional expression of all ten mammalian adenylyl cyclase (AC) genes, along with the human GNAS G-alpha gene in this organism. By measuring expression of a PKA-repressed fbp1-GFP reporter together with direct measurements of intracellular cAMP levels, one can detect both basal AC activity from all ten AC genes as well as GNAS-stimulated activity from eight of the nine transmembrane ACs (tmACs; AC2-AC9).
Further confirmation and validation of active compounds lead to the identification of diphenyleneiodonium chloride (DPI) as an inhibitor of basal AC activity. This fluorescence based fbp1-GFP-GNAS screening technology could facilitate the development of therapeutic compounds that target GNAS or the ACs, an area in which there is significant unmet need.
The gain-of-signal output is not substantially affected by cytotoxic compounds within the library.
Getz RA, et al., A fission yeast platform for heterologous expression of mammalian adenylyl cyclases and high throughput screening, Cellular Signaling, 2019, 60: 114-121. doi.org/10.1016/j.cellsig.2019.04.010.
PROTOCOL TABLE (as described by Inglese J, Shamu CE and Guy RK. 2007)
SEQUENCE No. (e.g., 1, 2, 3, etc.); […] (e.g., Cells, Incubation, Reagent, etc.); VALUE; DESCRIPTION.
1; Dispense growth medium; 2 uL; black, clear bottom, low base, 1536-well Aurora assay plate.
2; Compounds and control; 23 nL; Kalypsis pin tool (Wako USA) equipped with a 1536-well pin head to transfer to the assay plates.
3; Dispense yeast cells; 2 uL; CHP2027 cells.
4; Incubation; 18 hours (dark at 30C); Non-humidified microbial incubator.
5; Detector; 425V; Fluorescence; laser scanning cytometry.
NOTES (numbers refer to Sequence numbers above)
1. S. pombe growth medium EMM containing histidine, lysine, and uracil was initially dispensed into the assay plate to avoid yeast contamination using a Multidrop Combi dispenser (Thermo Fisher Scientific).
2. 10 mM stock solution of DPI (Sigma-Aldrich D2926) dissolved in DMSO was used as a 16-point dose response positive control, while 1.11 mM DPI stock solution was used as a single point max response positive control. Solvent DMSO was used as the negative control. Control DPI was transferred as a single-dose (column 3; rows 1-32; 1.11 mM stock), and multi-dose (column 4; rows 1-32; 10mM stock; 1:1.5 dilution; 16pnt titration) positive controls. Vehicle control DMSO was pinned into column 1-2, rows 1-32. Lopac compounds were pinned into columns 5-48 resulting to a final concentration range 57 µM to 78.4 nMControl DPI stock (10 mM) was prepared by dissolving 10 mg in 3.18 mL DMSO; while 1.11 mM DPI stock was prepared by mixing 100 uL of 10 mM DPI with 800 uL DMSO. To create the control plates, we initially start with a 384-well compound working plate. With a repeater pipette, (a.) 16 uL/well of 1.11 mM DPI was added to column 3; (b.) 16 uL/well of DMSO was added into rows 2-16 of column 4; (c.) 50 uL/well of DPI added to rows 1 and 2 of column 4; (d.) 32 uL serial dilution (two-thirds-fold) from rows 2 to 16 of column 4 with manual pipette. From the 384-well compound working plate, 7 uL of respective control compound was transferred to respective columns of the 1536-well compound plate using a multichannel pipette.
3. S. pombe CHP2027 (AC9-GNAS-PDE4D2) expressing fbp1-GFP cells were grown at 30C in EMM medium containing histidine, lysine, and uracil. […]

SMILES	activity, positive = inhibition (GFP gain) [%]
COc1ccccc1N1CCN(CCN2C(=O)CC3(CCCC3)CC2=O)CC1	-0.438
O=[N+]([O-])c1ccc(-c2nc(-c3ccc(F)cc3)c(-c3ccncc3)[nH]2)cc1	1.17
Clc1ccc2c(c1)N=C(N1CCNCC1)c1ccccc1N2	-0.438
O=C1NC(=O)/C(=C/c2ccc3c(c2)OC(F)(F)O3)S1	0.128
Brc1ccc([C@H]2CN3CCSC3=N2)cc1	-0.0209
CC(C)N(CCC(=O)c1ccc2ccccc2c1)Cc1ccccc1	-0.438
COC(=O)C1=CO[C@@H](O)[C@@H]2C(CO)=CC[C@H]12	-0.438
NC(N)=NCCCCN=C(N)N	-0.438
Cc1nn(-c2ccccc2)c(C)c1/C=N/N1CCN(Cc2ccccc2)CC1	0.0626
CN(C)c1cc2c(Nc3ccc4c(cnn4Cc4ccccc4)c3)ncnc2cn1	0.109
O=C1NC(c2cccc([N+](=O)[O-])c2)=CCN1c1ccccc1O	-0.438
Nc1ncnc2n[nH]c(Nc3ccc(F)cc3)c12	-0.438
Cn1cnc2c(NCc3ccccc3)nc(NCCO)nc21	0.244
N[C@@H](Cn1ccc(=O)c(O)c1)C(=O)O	-0.438
CCN(CC)CCNC(=O)c1ccc(NS(C)(=O)=O)cc1	-0.438
C[N+](C)(C)CCO	-0.438
COc1cccc2c1[C@@H]1CN(CCCCn3c(=O)[nH]c4c(sc5ncc(-c6ccccc6)nc54)c3=O)C[C@@H]1CO2	-0.0116
